Assay outcomes as filed in PubChem BioAssay.
This is a sample that favours compounds with a hit; in the whole collection about 5.9% have one here.
TGFb inhibitor: qHTS for Inhibitors of TGF-b. HepG2 CAGA-GFP TGF-b/SMAD3 reporter, GFP fluorescence, 18 h; TGF-beta stimulated, 500 pg/mL final. AID 588855, 2011. 410,000 compounds, 1.2% hits. Potency, µM (titrated, usually from 46.1 µM), without a hit: at the top dose activity, negative = inhibition, usual class: inhibitors; also: % is scaled to controls: 0 for no effect and ±100 for the full control effect; nearly all actives have a fitted effect of over 65% in size
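Per well, imaged GFP fluorescence of HEPG2 CAGA-GFP cells gives the signal; cells get compound, then TGF-beta (500 pg/mL final), 18 h at 37 degrees C; %Activity versus -TGF-beta and +DMSO controls.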
HepG2 viability: qHTS for Inhibitors of TGF-b: Cytotox Counterscreen | 410,000 compounds, 0.76% hits | AID 588856, 2011 | Potency, µM (titrated, usually from 46.1 µM), for the others: top-dose activity change, negative = cytotoxicity, usual class: cytotoxic | HepG2 CAGA-GFP viability, ATP luminescence, 18 h
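CellTiter-Glo luminescence gave cytotoxicity after 18 hours at 37 degrees C. The cells were HepG2 CAGA-GFP in 1% FBS DMEM, stimulated with 500 pg/mL TGF-beta after compound addition. %Activity was normalised to no-cell wells (complete cell-killing) and DMSO (no toxicity), and curves were fitted and classified.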
KB-3-1 cytotox: qHTS assay for MDR1-selective chemotherapeutics: Primary screen using the parental adenocarcinoma cell KB-3-1 | KB-3-1 viability, CellTiter-Glo ATP luminescence, 72 h | Potency, µM (highest dose often 46.1 µM), actives largely listed as cytotoxic | 400,000 compounds, 1.4% hits | AID 1347075, 2019; also: % is scaled to controls: 0 for no effect and ±100 for the full control effect; nearly all actives have a fitted effect of over 60% in size
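Screening of KB-3-1 cells (DMEM, 10% FBS, phenol-red free) ran from lowest to highest compound concentration; after 72 h at 37 °C viability was read luminescently and curves fitted.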
KB-V1 MDR tox: qHTS assay for MDR1-selective chemotherapeutics: Primary screen using the drug-selected MDR subline cells KB-V1. KB-V1 MDR cells viability, CellTiter-Glo, 72 h. Potency, µM (series often up to 46.1 µM), hits mostly cytotoxic. 400,000 compounds, 3.4% hits; also: % is scaled to controls: 0 for no effect and ±100 for the full control effect; nearly all actives have a fitted effect of over 60% in size
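Cells of the MDR subline KB-V1 are plated, dosed with compound at multiple concentrations, and incubated 72 h at 37 degrees C; CellTiter-Glo is then added and luminescence read after 10 min.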
ATXN viability: Viability Counterscreen for Primary qHTS for Inhibitors of ATXN expression; AID 651635, 2014; Potency, µM (top dose mostly 56.7 µM), hits mostly cytotoxic; S2 cells (HEK-293 line with an ATXN2-luciferase reporter) viability, CellTiter-Fluor protease fluorescence, 24 h; 400,000 compounds, 0.49% hits; also: nearly all actives have a fitted effect of over 40% in size
ATXN2 expr inh: Primary qHTS for Inhibitors of ATXN expression | 360,000 compounds, 0.72% hits | HEK-293 ATXN2-luciferase reporter, luminescence, 24 h | Potency, µM (top dose mostly 57 µM), for the others: at the highest dose activity change, negative = inhibition, most hits filed as inhibitors | AID 1745845, 2022; also: % is scaled to controls: 0 for no effect and ±100 for the full control effect; nearly all actives have a fitted effect of over 55% in size
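ATXN2-luciferase reporter cells (luciferase flanked by upstream and downstream ATXN2 gene portions) were treated 24 h at 37 °C with compounds at up to 57 uM. SteadyGlo luminescence gave expression; GF-AFC fluorescence gave viability.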
* hit, by the source's call. Calls follow the shape of the dose curve; as a rule, active = well fitted curve in the direction sought with a large enough effect; inconclusive = small, poorly fitted or top-dose-only effect, or another doubt; inactive = no such curve, though single readings can be large; an effect the other way counts as inactive or inconclusive. Potency is read from the fitted curve at half-maximal effect.

How did COc1ccccc1CNc1nc(Nc2cccc(-c3cnco3)c2)c2sccc2n1 do in these assays?
TGFb inhibitor: inconclusive; HepG2 viability: -72%; KB-3-1 cytotox: inconclusive; KB-V1 MDR tox: inactive; ATXN viability: 20µM*; ATXN2 expr inh: 0%

What do the screens show for `Cc1ccc(S(=O)(=O)/N=C(\N)Nc2nc(C)c3ccccc3n2)cc1`?
TGFb inhibitor: 1%; HepG2 viability: 2%; KB-3-1 cytotox: inactive; KB-V1 MDR tox: 9.2µM*; ATXN viability: inactive; ATXN2 expr inh: 9%

How did CN1CCN(Cc2nc3ccccc3c(=O)n2Cc2nc(-c3ccc([N+](=O)[O-])cc3)cs2)CC1 do in these assays?
TGFb inhibitor: 16µM*; HepG2 viability: 11µM*; KB-3-1 cytotox: inconclusive; KB-V1 MDR tox: inconclusive; ATXN viability: inconclusive; ATXN2 expr inh: inconclusive

How did COc1ccc(Br)cc1CNc1ccc(O)cc1 do in these assays?
TGFb inhibitor: inconclusive; HepG2 viability: 13µM*; KB-3-1 cytotox: inactive; KB-V1 MDR tox: inactive; ATXN viability: inactive; ATXN2 expr inh: 0%

Results for O=C(Nc1ccc2ccccc2c1)Nc1nnc(-c2ccc(F)cc2)s1 ?
KB-3-1 cytotox: inconclusive; KB-V1 MDR tox: inactive

Results for COc1ccc2c(CNCc3ccco3)c(C(=O)O)n(Cc3ccc(F)cc3Cl)c2c1 ?
TGFb inhibitor: -3%; HepG2 viability: -20%; KB-3-1 cytotox: inactive; KB-V1 MDR tox: inactive

How did O=C(Nc1ccc(F)c(F)c1)c1ccc(-n2cncn2)c([N+](=O)[O-])c1 do in these assays?
TGFb inhibitor: -9%; HepG2 viability: -8%; KB-3-1 cytotox: inactive; KB-V1 MDR tox: inactive; ATXN viability: inactive; ATXN2 expr inh: -29%

What do the screens show for `COc1ccc(CCN2C(=O)COc3ccccc3C2C(=O)Nc2ccc3c(c2)OCCO3)cc1OC` (stereo not given)?
KB-3-1 cytotox: inactive; KB-V1 MDR tox: inactive; ATXN2 expr inh: inconclusive

How did COc1ccc(C(=O)COC(=O)C(CCSC)NS(=O)(=O)c2ccc(Cl)cc2)cc1 (stereo not given) do in these assays?
TGFb inhibitor: -3%; HepG2 viability: 2%; KB-3-1 cytotox: inactive; KB-V1 MDR tox: 23µM*; ATXN viability: inactive; ATXN2 expr inh: -6%

Results for COc1ccc(-n2nc(C(=O)NCC(=O)NC(C)C)c3ccccc3c2=O)cc1Cl ?
TGFb inhibitor: -3%; HepG2 viability: -10%; KB-3-1 cytotox: inactive; KB-V1 MDR tox: inactive; ATXN viability: inactive

What do the screens show for `Cc1ccccc1C(=O)Nc1sc2c(c1C(=O)O)CCC2`?
TGFb inhibitor: 2%; HepG2 viability: -8%; KB-3-1 cytotox: inconclusive; KB-V1 MDR tox: inactive; ATXN viability: inactive; ATXN2 expr inh: -5%

Results for CCC(C)C(NC(=O)C1CCC(C)CC1)C(=O)Nc1ccc(OC)cc1OC (stereo not given) ?
TGFb inhibitor: -2%; HepG2 viability: 5%; KB-3-1 cytotox: inactive; KB-V1 MDR tox: inactive; ATXN viability: inactive; ATXN2 expr inh: -1%

Results for COc1cc(Cl)c(C)cc1NC(=O)c1nn(-c2ccc(C)cc2)c(=O)n(C)c1=O ?
TGFb inhibitor: 59%; HepG2 viability: 9%; KB-3-1 cytotox: inactive; KB-V1 MDR tox: inactive; ATXN viability: inactive; ATXN2 expr inh: 0%

What do the screens show for `COC(=O)C1=C(C)N(CCC2=CCCCC2)C(=O)C1`?
TGFb inhibitor: -5%; HepG2 viability: -1%; KB-3-1 cytotox: inactive; KB-V1 MDR tox: inactive; ATXN viability: inactive; ATXN2 expr inh: 22%

What do the screens show for `O=[N+]([O-])c1cccnc1Sc1ccc(F)cc1`?
TGFb inhibitor: -13%; HepG2 viability: 7.1µM*; KB-3-1 cytotox: inactive; KB-V1 MDR tox: inactive; ATXN viability: inactive; ATXN2 expr inh: -13%

What do the screens show for `Cc1cc(CN2CCN(c3cccc(C)c3C)CC2)cs1`?
TGFb inhibitor: inconclusive; HepG2 viability: -26%

Results for COc1ccc(CCNC(=O)C(=O)NCC(c2cccs2)S(=O)(=O)c2cccs2)cc1 (stereo not given) ?
TGFb inhibitor: 1%; HepG2 viability: -27%; KB-3-1 cytotox: inconclusive; KB-V1 MDR tox: inconclusive; ATXN viability: inactive; ATXN2 expr inh: -17%

Results for O=C(CN1C2=NCCCN2c2ccccc21)c1ccc(Br)s1 ?
TGFb inhibitor: 4%; HepG2 viability: -11%; KB-3-1 cytotox: inconclusive; KB-V1 MDR tox: 10µM*; ATXN viability: inactive; ATXN2 expr inh: inconclusive

How did Cc1c(Cl)ccc2sc(N3CCN(C(=O)CS(=O)(=O)c4ccccc4)CC3)nc12 do in these assays?
TGFb inhibitor: 10µM*; HepG2 viability: -43%; KB-3-1 cytotox: inactive; KB-V1 MDR tox: inactive; ATXN viability: inconclusive; ATXN2 expr inh: 20µM*

How did N#C/C(=C(/O)COC(=O)CSc1ccc2ccccc2c1)c1nc2ccccc2[nH]1 do in these assays?
TGFb inhibitor: -1%; HepG2 viability: 3%; KB-3-1 cytotox: inconclusive; KB-V1 MDR tox: inactive; ATXN viability: 20µM*; ATXN2 expr inh: inconclusive

How did O=C(c1cnsn1)N1CCOc2ccc(C(O)C(c3ccccc3)c3ccccc3)cc2C1 (stereo not given) do in these assays?
ATXN viability: inactive

What do the screens show for `COc1ccccc1C(=O)NCC1CCN(c2ccc(S(=O)(=O)N3CCOCC3)cc2)CC1`?
TGFb inhibitor: inconclusive; HepG2 viability: -31%; KB-3-1 cytotox: inactive; KB-V1 MDR tox: 15µM*; ATXN viability: inactive; ATXN2 expr inh: -15%

How did Oc1ccccc1-c1nc(NCCN2CCOCC2)c2ccccc2n1 do in these assays?
TGFb inhibitor: 8%; HepG2 viability: -31%; KB-3-1 cytotox: inconclusive; KB-V1 MDR tox: 16µM*; ATXN viability: inconclusive; ATXN2 expr inh: -16%

Results for O=C(CSc1ccccc1)Nc1ccc(-c2nc3ccccc3[nH]2)cc1 ?
TGFb inhibitor: inconclusive; HepG2 viability: 16µM*; KB-3-1 cytotox: 21µM*; KB-V1 MDR tox: inconclusive; ATXN viability: inactive; ATXN2 expr inh: 7%
